# Results: PubChem BioAssay (NCI)
# Compounds without any hit were thinned out: in the full panel of roughly 83,000, 20% have a hit.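 Compound tested at a single concentration for 48 hours in 96-well plates; a percent growth value below 10 was scored as active.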 Active and inactive are the calls of the source.
# Tested on: OVCAR-8 ovarian
# Assay: NCI-60 one-dose screen, 48 h (100 = growth as untreated, 0 = no growth, -100 = all killed)
# Settings: 10 µM
row,Structure (SMILES),growth
1,NS(=O)(=O)Oc1ccc(NC(=O)C2CCCCCC2)cc1,98.8% (inactive)
2,O=C(CSc1nnc(-c2cccnc2SCc2ccccc2)o1)Nc1nc(Cl)cc(Cl)n1,102% (inactive)
3,O=C1/C=C/[C@@H](O)[C@@H]2C[C@@H](O)C[C@H]2/C=C/CCC[C@H](CCc2ccc(NC(=S)Nc3ccc4c(c3)C(=O)OC43c4ccc(O)cc4Oc4cc(O)ccc43)cc2)O1,10.5% (inactive)
4,O=C(CCl)Nc1ccc(Cc2ccc(NC(=O)CCl)cc2)cc1,0.481% (active)
5,Cc1cc(Cl)ccc1Nc1nc(C(F)(F)F)ccc1C(=O)N/N=C/c1c(Cl)cccc1Cl,9.98% (active)
6,COc1ccc2c(c1)C(=O)/C(=C/c1ccc([N+](=O)[O-])o1)O2,-71.6% (active)
7,S=C(SSC(=S)N(c1ccccc1)c1ccccc1)N(c1ccccc1)c1ccccc1,89.8% (inactive)
8,CC(C)=CCC/C(C)=C/CC/C(C)=C/CC/C=C(\C)CC/C=C(\C)CCC(=O)Nc1ccn(C2OC(CO)C(O)C2(F)F)c(=O)n1 (stereo not given),19.2% (inactive)
9,c1ccc(/C(=N\Nc2ccc3ccccc3n2)c2ccccn2)cc1,11.1% (inactive)
10,c1ccc(CSc2ncccc2-c2nnc(SCCN3CCOCC3)o2)cc1,109% (inactive)
11,CN(C)c1ncnc2c1nnn2C1OC(CO)C(O)C1O (stereo not given),8.85% (active)
12,COc1ccccc1/C=N\N/C(N)=N\N=C\c1ccccc1OC,27.2% (inactive)
13,COc1cc(/C=C/c2cc(/C=C/c3ccc(O)c(OC)c3)nc(N)n2)ccc1O,9.33% (active)
14,O=C(/C=C/c1cccc(B(O)O)c1)c1cccc(B(O)O)c1,-12.2% (active)
15,CN(C)CCC1(c2ccccc2)CCN(C)C1=O (stereo not given),104% (inactive)
16,COc1ccc(/C=C/c2nnc(/C=C/c3ccc(OC)c(OC)c3)o2)cc1OC,42.1% (inactive)
17,CN(C)c1ccc(/C=N/NC(=O)c2ccccc2Nc2cccc(C(F)(F)F)c2)cc1,99.6% (inactive)
18,CN(C)CCOc1ccc(-c2nc3sccn3c2-c2ccnc(S(C)(=O)=O)n2)cc1,106% (inactive)
19,COc1ccc(CCN2CCC(Nc3nc4ccccc4n3Cc3ccc(F)cc3)CC2)cc1,-40.4% (active)
20,O=C(CN(C1CCCCC1)C1CCCCC1)Nc1ccc(S(=O)(=O)c2ccc(NC(=O)CN(C3CCCCC3)C3CCCCC3)cc2)cc1,3.23% (active)

row,Structure (SMILES),growth
1,COc1ccc2nc(-c3ccc(Cl)cc3)cc(-c3nnc(SC/C(=N\O)c4ccccc4)n3-c3ccccc3)c2c1,82.3% (inactive)
2,Cc1cc(CSc2ccccc2C(=O)N2CC=C(c3ccccc3)CC2)on1,111% (inactive)
3,CCOC(=O)c1cc(C(=O)c2cc(OC)c(OC)c(OC)c2)n2nc(C)ccc12,25.4% (inactive)
4,O=C(O)c1ccc(-n2cc(CNc3ccc(Cl)cc3)c(-c3ccccc3)n2)cc1,98.9% (inactive)
5,CNC(=O)c1cc(Oc2ccc3c(c2)sc2nc(-c4ccc(N)cc4)cn23)ccn1,10.9% (inactive)
6,Nc1ccc(CC[C@H]2CCC/C=C/[C@@H]3C[C@H](O)C[C@H]3[C@H](O)/C=C/C(=O)O2)cc1,2.58% (active)
7,CNC(=O)c1cn(C2CC2)c2cc(N3CCN(C(=O)c4cc(OC)c(OC)c(OC)c4)CC3)c(F)cc2c1=O,100% (inactive)
8,CN1CCN(C2=Nc3ccccc3Oc3ccc(Cl)cc32)CC1,107% (inactive)
9,COc1ccc(Cc2cnc(N)nc2N)cc1OC,96.2% (inactive)
10,COc1ccc(C(c2ccc(OCCN(C)C)cc2)c2cc3ccccc3c3ccccc23)cc1 (stereo not given),70.2% (inactive)
11,O=C(N/N=C/c1ccc(Cl)cc1)c1ccccc1Nc1cccc(C(F)(F)F)c1,80.3% (inactive)
12,CC(=O)O[C@@]12CO[C@@H]1C[C@H](O)[C@@]1(C)C(=O)[C@H](O)C3=C(C)[C@@H](OC(=O)[C@H](O)[C@@H](NC(=O)OC(C)(C)C)c4ccccc4)C[C@@](O)([C@@H](OC(=O)c4ccccc4)C12)C3(C)C (stereo not given in full),38.4% (inactive)
13,CS(=O)(=O)c1nccc(-c2c(-c3cccc(OCCc4ccccc4)c3)nc3sccn23)n1,98% (inactive)
14,C(=N\Nc1ncnc2sc3c(c12)CCNC3)/c1cccc2ccccc12,58.2% (inactive)
15,CNS(=O)(=O)Oc1ccc(-c2sc3cc(OS(=O)(=O)NC)ccc3c2C(=O)c2ccc(OCCN3CCCCC3)cc2)cc1,86.6% (inactive)
16,CCCCC/C=C/C/C=C/CCCCCCCC1=NC(C)(C)CN1C(C)C,28.3% (inactive)
17,C#C[C@]1(O)CCC2C3CCc4cc(OC5CCCC5)ccc4C3CC[C@@]21C (stereo not given in full),81.3% (inactive)
18,O=C(N/N=C/c1c(Cl)cccc1Cl)c1ccccc1Nc1cccc(C(F)(F)F)c1,103% (inactive)
19,COc1cccc(-c2nc3sccn3c2-c2cccc(S(C)(=O)=O)c2)c1,101% (inactive)
20,CC(=O)Nc1ccc(S(=O)(=O)c2ccnc3cc(Cl)ccc23)cc1,73.3% (inactive)
